Reference: PubChem BioAssay AID1159580 (chemical genetic matrix, 2015)
Where “and” joins values, the source holds several entries; their conditions need not be identical. Identical values can stand only once. Out of some 5,500 compounds screened, about 2,000 (36%) were called active. Another 18% or so got no clear call; they are omitted. No stated cut-off is given here; in the data, active means normalized growth mostly below about 0.91 (no sharp cut-off); inconclusive means no clear call, values can overlap the other calls; inactive means mostly above about 0.92. The list shows a part of the results.

Test: chemical genetic growth profiling, strain panel (AID 1159580);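 further: tested at 20 µM; growth read once vehicle control cultures reached saturation at 30 °C; 1 = growth at the plate median or of vehicle wells; lower values mean less growth of the strain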
Details: S. cerevisiae deletion strains, growth OD

Measured: normalized growth

CCCNC(C)C(=O)Nc1ccccc1C (stereo not given)
inactive: locus YAL013W, strain DEP1, hits give low values 1.01 | locus YAL021C, strain ccr4, hits give low values 1.01 | locus YAL026C, strain drs2, hits give low values 1.01 | locus YAL030W, strain snc1, hits give low values 0.995 | locus YAL040C, strain CLN3, hits give low values 1.07 | locus YBL061C, strain skt5, hits give low values 1.01 | locus YBR009C, strain hhf1, hits give low values 1.01 | locus YBR021W, strain FUR4, hits give low values 1.01 | locus YBR023C, strain chs3, hits give low values 1 | locus YBR171W, strain sec66, hits give low values 1.01 | locus YBR229C, strain ROT2, hits give low values 1.01 | locus YBR231C, strain swc5, hits give low values 1.01 | locus YBR279W, strain paf1, hits give low values 1.01 | locus YCL011C, strain gbp2, hits give low values 0.999 | locus YCL016C, strain dcc1, hits give low values 1.01 | locus YCL029C, strain bik1, hits give low values 1 | locus YCL061C, strain MRC1 (second series), hits give low values 1.01 | locus YCL061C, strain MRC1, hits give low values 0.997 | locus YCL069W, strain vba3, hits give low values 1.01 | locus YCR088W, strain abp1, hits give low values 1.01 | locus YDL005C, strain med2, hits give low values 1 | locus YDL035C, strain GPR1, hits give low values 1.01 | locus YDL040C, strain nat1, hits give low values 1.01 | locus YDL074C, strain BRE1, hits give low values 1.02 | locus YDL101C, strain DUN1, hits give low values 1.02 | locus YDL134C, strain PPH21, hits give low values 1.01 | locus YDL185W, strain tfp1, hits give low values 0.997 | locus YDL192W, strain arf1, hits give low values 0.996 | locus YDR001C, strain nth1, hits give low values 1 | locus YDR069C, strain doa4, hits give low values 1.02 | locus YDR101C, strain arx1, hits give low values 1 | locus YDR137W, strain rgp1, hits give low values 1.03 | locus YDR150W, strain NUM1, hits give low values 1.01 | locus YDR159W, strain sac3, hits give low values 1 | locus YDR162C, strain NBP2, hits give low values 1.01 | locus YDR195W, strain ref2 1.01 | locus YDR297W, strain sur2, hits give low values 1 | locus YDR318W, strain mcm21, hits give low values 0.998 | locus YDR334W, strain swr1, hits give low values 0.998 | locus YDR335W, strain msn5, hits give low values 1.01 | locus YDR363W, strain ESC2, hits give low values 1.05 | locus YDR388W, hits give low values 0.99 | locus YDR392W, strain spt3, hits give low values 1.01 | locus YDR502C, strain sam2, hits give low values 0.991 | locus YEL003W, strain gim4, hits give low values 0.998 | locus YEL037C, strain rad23, hits give low values 0.994 | locus YEL061C, strain CIN8 (second series), hits give low values 1.01 | locus YEL061C, strain CIN8, hits give low values 1.01 | locus YER002W, strain NOP16, hits give low values 0.995 | locus YER015W, strain faa2, hits give low values 0.984 | locus YER016W, strain bim1, hits give low values 0.999 | locus YER110C, hits give low values 0.991 | locus YER111C, strain swi4, hits give low values 1 | locus YER155C, strain BEM2 (second series), hits give low values 1.01 | locus YER155C, strain BEM2, hits give low values 1.01 | locus YER167W, strain BCK2, hits give low values 1 | locus YFR010W, strain ubp6, hits give low values 0.992 | locus YGL078C, strain dbp3, hits give low values 0.987 | locus YGL086W, strain mad1, hits give low values 0.993 | locus YGL167C, strain pmr1, hits give low values 1.01 | locus YGL173C, strain kem1, hits give low values 1 | locus YGL227W, strain vid30, hits give low values 1 | locus YGL240W, strain doc1, hits give low values 1.01 | locus YGL248W, strain PDE1, hits give low values 1.02 | locus YGL253W, strain hxk2, hits give low values 1.01 | locus YGR078C, strain PAC10, hits give low values 1 | locus YGR135W, strain pre9, hits give low values 0.957 | locus YGR229C, strain SMI1, hits give low values 0.99 and 1.01 | locus YGR252W, strain gcn5, hits give low values 0.911 | locus YHR013C, strain ard1, hits give low values 1.01 | locus YHR027C, strain rpn1, hits give low values 1.01 | locus YHR030C, strain SLT2, hits give low values 1.01 and 1.04 | locus YHR079C, strain IRE1 (second series), hits give low values 1.01 | locus YHR079C, strain IRE1, hits give low values 1.06 | locus YHR094C, strain hxt1, hits give low values 0.982 | locus YHR129C, strain ARP1, hits give low values 1.01 | locus YHR142W, strain chs7, hits give low values 1 | locus YHR200W, strain rpn10, hits give low values 0.999 | locus YIL066C, strain RNR3, hits give low values 1.02 | locus YIL073C, strain SPO22, hits give low values 0.989 | locus YIL125W, strain kgd1, hits give low values 0.981 | locus YIR030C, strain dcg1, hits give low values 0.994 | locus YJL092W, strain hpr5, hits give low values 1 | locus YJL095W, strain BCK1 (second series), hits give low values 1.01 | locus YJL095W, strain BCK1, hits give low values 1.02 and 1.05 | locus YJL115W, strain asf1, hits give low values 1.01 | locus YJL129C, strain trk1, hits give low values 1.01 | locus YJL134W, strain LCB3, hits give low values 1.01 | locus YJL154C, strain vps35, hits give low values 1 | locus YJL164C, strain tpk1, hits give low values 0.958 | locus YJL166W, strain qcr8, hits give low values 0.999 | locus YJL168C, strain set2, hits give low values 0.991 | locus YJL187C, strain SWE1 (second series), hits give low values 1.02 | locus YJL187C, strain SWE1, hits give low values 0.999 | locus YJR043C, strain POL32, hits give low values 1
